This is one part of a sample in which hits are shown more often than they occur.
Pf Dd2 growth: inhibitors of Plasmodium falciparum Dd2 growth | AID 1347417 | P. falciparum Dd2 growth, SYBR Green, 72 h | Potency, µM (series often up to 28.9 µM), without a hit: top-dose activity, negative = inhibition, usual class: inhibitors | hit rate 4.3% among 120,000; active = well fitted inhibition curve with a large enough effect;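 also: plate controls were DMSO vehicle for no effect and reference drug for full effect; nearly all actives have a fitted effect of over 65% in size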
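Infected erythrocytes (Dd2, 0.3% parasitemia, 2.5% hematocrit final) are added to compound in RPMI-1640/Albumax II medium, grown 72 h at 37C in low oxygen, then lysed with saponin/Triton-X containing SYBR Green and read by fluorescence.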
The depositor's hits bear a star; i = inactive; [ ] = dose if it differs, or a comment. Potency is read from the fitted curve at half-maximal effect.

SMILES | Pf Dd2 growth
COc1ccccc1CC(=O)N1CCN(C(=O)c2nnn3c2COC(c2ccc(Cl)cc2)C3)CC1 (centres undefined) | -10.3%
CCOc1ccc(C2C=C(c3cccc(OC)c3)Nc3nnnn32)cc1 (centres undefined) | i
CCN(CC)C(=O)N1CCCOCCNC(=O)[C@@H]2CCC[C@@H]21 | 24.5%
COc1cccc(CNC(=O)Cn2ccn3nc(-c4ccccc4)c(CO)c3c2=O)c1 | 2.8%
COc1ccc(C(=O)N[C@@H]2CCC[C@@H]2C(=O)NCc2c(C)n[nH]c2C)cc1 | 1.6%
O=C1OCC2(CCN(Cc3ccccc3O)C2)N1Cc1ccccc1 (centres undefined) | 10µM*
CC1(c2ccccc2)N(Cc2cccnc2)C(=O)OC12CCN(C(=O)Cc1cccc(F)c1)CC2 (centres undefined) | i
CN(C)c1ccc(C(=O)N[C@H]2C[C@@H](c3nc(-c4ccc5c(c4)OCO5)no3)N(C)C2)cc1 | i
COC(=O)c1ccc2nc(C[C@@H]3C[C@@H](C(C)C)[C@H](CNC(=O)COCC(=O)O)C=C3C)[nH]c2c1 | -14.3%
COc1cccc(C(=O)N2CCC(C(NC(=O)c3cccc(C)c3)C(=O)N3CCCC3)CC2)c1 (centres undefined) | i
COCC(=O)N1CC[C@H]2COC(=O)N2c2cc(F)ccc2C1 | 7.4%[44.1 µM]
COc1ncccc1CN1CCC2(CC1)OC(=O)N(Cc1ccccc1C#N)C2(C)c1ccccc1 (centres undefined) | 4.47µM*
Cc1ccccc1CNC(=O)c1ccc(-n2c(C)cc3c2CCCC3)cc1 | 10µM*
Cn1ccc(CN2CCn3c(nn(-c4ccc(F)cc4F)c3=O)C2)n1 | -1.9%
O=C1NC(=NC2CCCC2)C2(CCN([S+](=O)([O-])c3ccccc3)CC2)N1c1cccnc1 | 15.9%
Cc1ccc(C(=O)N2CC(Oc3ccc(F)cc3C)C2)cc1 | 11.2µM*
CCCCNc1ccc2nncn2n1 | 24.7%
COC(=O)C1=CN(CC(=O)Nc2c(C)cc(C)cc2C)S(=O)(=O)N=C1C | 16.3%
CCCN(CC1CCOC1)C(=O)Nc1cccc(CC)c1 (centres undefined) | 13.6%[5.79 µM]
COc1ncccc1-c1nccc2c(=O)cc(-c3ccncc3)oc12 | -6.2%[44.1 µM]
O=C(O)CCCC(=O)N1Cc2ccccc2CC2(CCCN(CC3CCCCC3)C2)C1 (centres undefined) | 6.5%
Cn1ncc(N2CCC(C(=O)Nc3ccccc3)C2)cc1=O (centres undefined) | 18.5%
COCCc1noc(-c2nnn3c2COC(c2ccc(OC)cc2)C3)n1 (centres undefined) | i
Cc1cc2cc(-c3c(C)noc3C)nc(N(C)C)c2o1 | i
COc1ccccc1CC(=O)N1CCC2(CC1)NC(=O)N(Cc1ccccc1)C2=O | 12.9%
SMILES | Pf Dd2 growth
CC1(C)[C@H]2CC[C@@H](CNC(=O)c3cc(F)ccc3Br)[C@@H]1C2 | -28.5%[44.1 µM]
COC(=O)CCNC(=O)C1CN(S(=O)(=O)c2cccnc2)CC12CCCCC2 (centres undefined) | -10.1%
c1cncc(-c2nc3ncccc3[nH]2)c1 | -5.9%[44.1 µM]
COc1ccc(C(=O)N2C[C@@H]3OCC(=O)N(Cc4cccnc4)[C@@H]3C2)cc1 | 10.3%[44.1 µM]
O=C(c1cnccn1)N1CCC2(CC1)NC(=O)N(Cc1ccc(F)cc1)C2=O | -14.7%
O=C(Nc1ccc(Cl)cc1)N1CCC2(CC1)CCN(Cc1cccs1)c1ccccc1O2 | 1.41µM*
O=C1CN(C(=O)CCC(=O)N2CCC3(CCCCO3)CC2)c2ccccc2N1 | -9.1%
CC(C)CCNC(=O)c1nn(C)c2c1CSc1ccccc1-2 | -20.1%
CC1=C[C@@H](CN)[C@H](C(C)C)C[C@H]1Cc1nc2ccccc2[nH]1 | i
CN(C)C(=O)N1CCc2nc(-c3ccccc3)nc(-c3ccc(Cl)cc3)c2C1 | i
COc1ccc(Cn2cc(C(=O)c3ccc(OC)cc3)c(=O)c3cc4c(cc32)OCCO4)cc1 | 8.91µM*
CCOC(=O)C1(Cc2ccc(Cl)cc2)CCN(Cc2ccc(OC)cc2O)CC1 | 0.0891µM*
COC1CCC12CCN(C(=O)c1cccnc1)CC2 (centres undefined) | 14.3%
CC1=C[C@@H](CNCc2ccccn2)[C@H](C(C)C)C[C@H]1Cc1nnc(-c2ccccc2)o1 | 3.55µM*
COc1ccccc1CNC[C@H]1O[C@@H]2C[C@@H](CC(=O)N3CCOCC3)O[C@@H]2[C@@H]1O | 21.2%[44.1 µM]
CC1(c2ccccc2)N(Cc2ccccc2)C(=O)OC12CCN(C(=O)COc1ccccc1)CC2 (centres undefined) | -17.1%
COc1ccc(C(=O)N[C@H]2C[C@@H](c3nc(-c4ccccc4)no3)N(C)C2)cc1 | i
O=C(COc1ccccc1Cl)Nc1ccc2nc(SCC(=O)N3CCOCC3)sc2c1 | -3.9%
CC(=O)N1Cc2ccccc2CC2(CCN(Cc3ccccn3)C2)C1 (centres undefined) | -13.1%
COC[C@@H]1CN(C(=O)c2cc(C3CC3)[nH]n2)C[C@H]1c1ccccn1 | -34.9%

Compound activity from PubChem.
